Screening results: PubChem, several laboratories
The entries come from a sample that favours hits as a whole.
hDAT+cocaine: changed hDAT dopamine uptake under cocaine IC80, either direction, primary screen, cocaine antagonist project, cell-based, LLC-PK1 hDAT, [14C]-dopamine uptake, MLSMR | LLC-PK1 hDAT cells, [14C]-dopamine uptake with cocaine IC80; actives deviate in either direction | B-score at 10 µM | 110,000 tested, 1.3% active;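 active means Z score or B-score, a plate-position-corrected score, falls beyond the plate's 99.7% confidence bounds, in either direction; inactive means both scores lie inside the 99.7% bounds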;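 further: scored against the spread of the other compound wells on the same plate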
CD11b adhes inh: inhibitors of CD11b/CD18 adhesion to fibrinogen, primary screen, K562 cells, luminescence; inhibition, % at 10 µM; Integrin beta-2 (Homo sapiens) + Integrin alpha-M (Homo sapiens), P05107+P11215; 93,000 tested, 0.54% active; ATPlite luminescence; Mn2+ added to activate the integrin; AID 1497, 2009;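 active means primary inhibition of 50% or more at 10 µM, then 40% or more on retest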
FAK inh: FAK kinase inhibitors, primary screen, biochemical | biochemical FAK kinase activity assay | AID 727, 2007 | inhibition, %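 (tested at 7 µM)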 | Focal adhesion kinase 1 (Homo sapiens), Q05397 | 97,000 tested, 0.84% active; in the data active means inhibition above about 19%;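 further: 0% = DMSO and 100% = reference compound high control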
D1 mod: D1 CRE-luciferase signal change, two-sided – cell-based, HEK293 D1, dopamine EC30, D1 allosteric modulator project, primary screen. AID 641, 2007. 58,000 tested, 5.9% active. B-score at 10 µM. dopamine EC30 potentiation; actives deviate in either direction;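 active means luminescence count or its row- and column-corrected plate score outside the 99.7% band of the plate's sample wells, on either side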
Target sequence (P21728 whole entry, looked up): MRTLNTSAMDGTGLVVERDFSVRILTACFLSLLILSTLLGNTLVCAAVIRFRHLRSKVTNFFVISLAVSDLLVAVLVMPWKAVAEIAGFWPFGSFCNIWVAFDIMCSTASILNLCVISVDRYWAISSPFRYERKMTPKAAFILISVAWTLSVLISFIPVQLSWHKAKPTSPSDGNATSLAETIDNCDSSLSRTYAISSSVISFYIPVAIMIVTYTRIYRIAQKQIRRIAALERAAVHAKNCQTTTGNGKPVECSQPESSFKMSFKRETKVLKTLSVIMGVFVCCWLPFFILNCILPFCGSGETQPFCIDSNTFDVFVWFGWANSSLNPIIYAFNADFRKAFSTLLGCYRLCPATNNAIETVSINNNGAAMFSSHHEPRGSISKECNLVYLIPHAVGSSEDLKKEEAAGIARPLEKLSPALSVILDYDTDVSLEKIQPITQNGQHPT
PTK2B oligo ant: antagonists of Pyk2 self-association, primary screen, Q293 cells, FERM NanoBiT luminescence, HTS; Protein-tyrosine kinase 2-beta (Homo sapiens), Q14289; active compounds read low; z-score (the deposit names both 25 µM and 10 µM); 99,000 tested, 0.83% active; AID 1347419, 2020;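 active means Z-score of -3 or lower, scaled per plate to the spread of control and sample wells; inactive means z-score above -3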;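 further: negative z-score means lost luminescence so less FERM oligomerization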
CD11b adhes enh: enhancers of CD11b/CD18 adhesion to fibrinogen, primary screen, K562 cells, luminescence | Integrin beta-2 (Homo sapiens) + Integrin alpha-M (Homo sapiens), P05107+P11215 | ATPlite luminescence | activation, % at 10 µM | 93,000 tested, 0.07% active;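 active means 10 µM primary screen giving 50% or more activity, confirmed by 40% or more on retest at that dose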
* = called active by the depositor; nt = no result shown.

SMILES	hDAT+cocaine	CD11b adhes inh	FAK inh	D1 mod	PTK2B oligo ant	CD11b adhes enh
CCOc1ccc(OCCCCNCCN)cc1	nt	-3	1	nt	nt	-5
CCN(CC)C(=O)Cn1c(=O)n(-c2ccccc2)c(=O)n1CC(=O)N(CC)CC	-9.6*	-10	1	-0.14	0.07	0
CC(=O)N1CCN=C1SCc1ccc(Cl)cc1	-0.48	5	nt	2.2	nt	6
COc1ccc(CNC(=O)C2CC(c3ccc(OC)cc3)=NO2)cc1 (configuration not stated)	-3.4*	14	-4	0.036	1.6	-4
Oc1cccc(-c2nc3ccccc3s2)c1	nt	54	3	-8.7*	-0.68	-2
CCCCn1c(NC(=O)c2ccc(F)cc2)c(C#N)c2nc3ccccc3nc21	nt	nt	nt	0.4	nt	nt
COCCCNC(=O)CC(NS(=O)(=O)c1ccc(Cl)cc1)c1ccc(OC)cc1 (configuration not stated)	-0.83	7	-2	nt	-0.21	3
Cn1nnc2sc3c(c2c1=O)CCCC3	1.1	nt	2	nt	0.13	nt
CSc1nc(-c2ccccc2)nc2[nH]ccc(=O)c12	nt	nt	22*	0.21	nt	nt
CC(C)c1ccccc1NC(=O)c1cccc(NC(=O)c2ccccc2)c1	-0.034	-6	-2	nt	-0.84	-3
CCOC(=O)c1c(NC(=S)NC(=O)c2ccc(Cn3cc(Cl)cn3)o2)sc2c1CCC(C)C2 (configuration not stated)	-0.66	-2	-4	nt	0.61	201*
Cc1occc1-c1nnc(SCC(=O)NCCc2ccccc2)n1C(C)c1ccccc1 (configuration not stated)	2.7*	19	nt	nt	-0.85	1
CC(=O)Nc1cccc(-c2csc(Nc3ccccn3)n2)c1	2.5*	nt	2	nt	-1.3	nt
O=C(CC1CCCC1)OCn1nnc2ccccc2c1=O	-0.17	1	nt	-0.74	3.1	2
CCCN1/C(=C2/SC(=S)N(CC)C2=O)C=Cc2ccccc21	0.12	11	-1	nt	-3.1*	4
CCCN1C(=O)c2cc(C(=O)NC3CCCCCC3)ccc2C1O (configuration not stated)	0.52	-7	-2	-3.2*	nt	4
CCn1c(N2CCN(CC(=O)c3ccc(OC)cc3)CC2)nc2ccccc21	-7.6*	0	-2	-0.8	-0.41	-3
CCOC(=O)N1CCN(Cc2cc(=O)oc3cc4c(cc23)CCC4)CC1	1.8	1	4	nt	0.07	1
COC(=O)C(C)Sc1nc(N)c(NC(=O)c2ccco2)c(=O)[nH]1 (configuration not stated)	-0.65	nt	nt	nt	nt	nt
CN(Cc1ccccc1)c1nc2c(c(=O)[nH]c(=O)n2C)n1CCSc1ncccn1	nt	nt	1	nt	nt	nt
C=C(C)c1cccc(C(C)(C)NC(=O)N2CCN(CC(N)=O)CC2)c1	0.95*	-5	-1	-0.58	0.93	-3
c1ccc2c(c1)nc(CN1CCOCC1)n1c3ccccc3nc21	1.3	-8	1	nt	0.02	8
C=CCn1c(NS(=O)(=O)c2ccccc2)c(S(=O)(=O)c2ccc(C)cc2)c2nc3ccccc3nc21	nt	96*	nt	nt	0.8	-10
CCN(CC)CCN(C)Cc1ccc(Br)cc1	1	-2	3	nt	0.44	-1
O=C(Nc1nc2ccccc2s1)C1CCCO1 (configuration not stated)	-0.3	-3	2	-1.6	0.13	1
SMILES	hDAT+cocaine	CD11b adhes inh	FAK inh	D1 mod	PTK2B oligo ant	CD11b adhes enh
CSc1nc2ccc(NS(=O)(=O)c3ccc(Cl)s3)cc2s1	0.02	82*	-22	-0.67	-2.5	-12
Cc1ccc(CSCCNC(=O)c2ccc(Cl)c(S(=O)(=O)N3CCOCC3)c2)cc1	-0.03	34	0	nt	0.01	3
Cc1ccc2nc3c(cc2c1)c(NC(=O)c1cccnc1)nn3C	-0.13	-25	-2	-4.4*	-1.5	1
CNC(=O)CSc1nnc(-c2cc(C)cc(C)c2)o1	-0.092	-50	-2	-3.2*	-0.26	11
Cc1c(NC(=O)c2cccc(-c3cc4ccccc4oc3=O)c2)cccc1-c1nc2ncccc2o1	nt	-20	nt	nt	nt	-3
Cc1cccc(N(C)S(=O)(=O)c2cccc3nsnc23)c1	0.038	-18	nt	-1.5	0.6	4
CN(c1ccccc1)C(c1ccc(F)cc1)c1nnnn1C1CCCC1 (configuration not stated)	-0.0018	-22	-5	-0.0039	-1.6	-4
CCC(c1nnnn1Cc1ccccc1)N(Cc1ccco1)Cc1cc2cc(OC)ccc2[nH]c1=O (configuration not stated)	3.4*	20	-1	nt	-0.39	-3
Nc1nc(C2CCCN2S(=O)(=O)c2ccc(Cl)cc2)cs1 (configuration not stated)	-0.12	-20	1	0.14	-3.2*	0
Cc1nc2ccc(NS(=O)(=O)c3c(C)c(C)cc(C)c3C)cc2s1	-0.63	34	0	nt	-1.8	-6
CCn1cc(C(=O)NCc2ccc(C)o2)c2cc(OC)c(OC)cc2c1=O	-0.57	9	-2	-6.3*	-0.32	-3
CCS(=O)(=O)Nc1c(C)n(C)n(-c2ccccc2)c1=O	-0.42	-7	-1	nt	0.79	-4
c1ccc(N2CCN(c3nc4ccccc4n4cnnc34)CC2)cc1	-0.64	-4	-2	nt	nt	2
CNC(=O)CN(c1ccc(F)cc1)S(=O)(=O)c1cc(C)ccc1OC	0.25	-1	-3	nt	-0.6	-3
COc1cc(CO)cc(Br)c1OCc1cccnc1	-0.97	2	nt	-3.1*	0.2	-3
COc1ccc(C2CC(c3ccccc3)n3nnnc3N2)cc1 (configuration not stated)	-0.5	-5	-1	nt	0.52	-1
COCCCNC(=O)CCCn1c(=O)c2ccccc2n(CC(=O)Nc2c(C)cc(C)cc2C)c1=O	nt	nt	nt	-7*	nt	nt
CCOc1cc(NC(=O)C2CC2)c(OCC)cc1NC(=O)c1ccccn1	-1.5	7	-2	0.058	-3.2*	1
CCCn1nc([N+](=O)[O-])c(C(C#N)c2nc3ccccc3s2)c(Cl)c1=O (configuration not stated)	-1.8	95*	0	nt	-3.2*	-8
CCCCNC(=O)NC1(C(F)(F)F)Oc2ccccc2O1	-1.9*	4	1	nt	0.3	-2
COc1cc2[nH]c(=O)c(C(=O)NCCCN3CCCCC3)c(O)c2cc1OC	0.64	-39	4	-4.3*	0.24	-2
COc1ccc(CCN(C)Cc2ccc(OC)c(OCc3ccccc3)c2)cc1OC	0.053	-2	5	nt	1.6	-3
CC1Sc2ccccc2N(CC(=O)N(C(C)C)C(C)C)C1=O (configuration not stated)	-1.1	4	0	nt	-0.03	1
